Giardia FBPA inh: Giardia lamblia aldolase inhibition; 0.71% of 290,000 active; AID 2451; purified Giardia FBPA; Potency, µM (top dose mostly 59.6 µM), hits mostly inhibitors; note: nearly all actives have a fitted effect of over 55% in size
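40 nM FBPA preincubated 10 min at RT with compound (up to 57.5 uM final), then substrate plus GAPDH/TPI/NAD/arsenate coupling and diaphorase/resazurin added. Fluorescence read after 20 min at RT, 525/598 nm.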
LmPK inhibitor: LmPK (Leishmania mexicana) enzyme inhibition; AID 1721; Potency, µM (doses to about 57.5 µM), most hits filed as inhibitors; 0.37% of 290,000 active; purified LmPK, Kinase-Glo ATP luminescence, 1 h
Target sequence (Q27686 whole entry, looked up): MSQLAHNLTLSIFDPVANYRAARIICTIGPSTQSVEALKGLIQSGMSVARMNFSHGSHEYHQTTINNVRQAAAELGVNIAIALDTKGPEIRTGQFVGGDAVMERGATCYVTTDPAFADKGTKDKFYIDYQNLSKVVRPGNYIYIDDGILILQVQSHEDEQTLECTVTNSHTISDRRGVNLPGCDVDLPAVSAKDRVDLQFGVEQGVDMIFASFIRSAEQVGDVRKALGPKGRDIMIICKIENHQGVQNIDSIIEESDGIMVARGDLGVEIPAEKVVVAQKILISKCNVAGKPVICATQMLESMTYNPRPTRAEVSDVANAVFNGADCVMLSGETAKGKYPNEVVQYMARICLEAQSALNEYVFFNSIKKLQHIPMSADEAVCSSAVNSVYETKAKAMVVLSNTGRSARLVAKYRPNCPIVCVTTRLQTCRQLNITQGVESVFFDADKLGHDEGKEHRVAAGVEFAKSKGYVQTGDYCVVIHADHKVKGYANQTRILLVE
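qHTS format; LmPK 0.1 nM; substrates PEP 0.5 mM and ADP 0.1 mM. One-hour room-temperature incubation, then coupled luciferase luminescence; 0.5 nM enzyme wells mark activation.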
Tb PYK inh: T. brucei pyruvate kinase inhibition; Q57TT1; TbPYK enzyme, Kinase-Glo Plus ATP luminescence, 45 min; Potency, µM (series often up to 76.8 µM), usual class: inhibitors; 0.12% of 410,000 active; note: nearly all actives have a fitted effect of over 50% in size
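Readout: single end-point luminescence (Kinase-Glo Plus, 10 min). Reaction conditions were TbPYK/substrate plus 130 uM ADP, 45 min at RT, pH 7.2 TEA buffer. No-enzyme wells served as controls, and data were normalized before concentration-response fitting.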
RE007 growth inh: less growth of the S. pombe RE007 Vpr strain; S. pombe RE007 Vpr strain, BacTiter-Glo ATP luminescence, 24 h; Potency, µM (titrated, usually from 92.2 µM), most hits filed as inhibitors; 0.21% of 360,000 active; AID 651644; active = well fitted falling curve with a large enough effect; inconclusive = small, poorly fitted or top-dose-only effect; inactive = no such curve, though single readings can be large or run the other way; note: nearly all actives have a fitted effect of over 50% in size
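Fission yeast strain RE007, carrying one chromosomally integrated HIV-1 vpr copy, was seeded at OD 0.01 in PMG+AL medium with 23 nL pinned compound. After 24 h at 30 °C and 99% humidity, viability was read by BacTiter-Glo luminescence.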
CHX counter: counter-screen for Shiga toxin inhibitors: cycloheximide protein synthesis inhibition; cell reporter, cycloheximide protein synthesis inhibition counterscreen; max response, %; 12% of 300,000 active; in the data active = max response mostly above about 13%, no sharp cut-off; inactive = mostly below about 14%; note: read at 38.3 µM for the half of the compounds with a filed dose
Shiga inhibitor: blocks Shiga toxin action in Vero cells; Vero cells, Shiga toxin protein synthesis inhibition reporter; 9.2% of 290,000 active; inhibition, % at 38.7 µM; in the data active = inhibition mostly above about 28%, no sharp cut-off; inactive = mostly below about 43%
Hits are given with their value; 0 = inactive; ? = inconclusive; - = no result given; [ ] = another dose, or the depositor's remark. Shown is part of a subset that was picked to be rich in hits. Unless noted, calls come from the whole dose curve; as a rule, active = well fitted curve in the direction sought with a large enough effect; inconclusive = small, poorly fitted or top-dose-only effect, or another doubt; inactive = no such curve, though single readings can be large; an effect the other way counts as inactive or inconclusive.

SMILES | Giardia FBPA inh | LmPK inhibitor | Tb PYK inh | RE007 growth inh | CHX counter | Shiga inhibitor
c1ccc(-n2c(-c3cccs3)nc3nc4ccccc4nc32)cc1 | 0 | 0 | 0 | 0 | 0 | 0
O=C(CCC1CCCCC1)NCc1ccncc1 | 0 | 0 | 0 | 0 | 0 | 0
CC[C@@]1(c2ccccc2OC)C(=O)N(C(=O)OC)N1C(=O)OC | 0 | 0 | 0 | 0 | 24.5 | 23.5
Cc1cc(=O)[nH]c(NCc2ccc(Cl)cc2)n1 | 0 | 0 | 0 | 0 | 0 | 0
Cc1cccc(CSCc2nnc(N)s2)c1 | 0 | 0 | 0 | 0 | 19.3 | 39.1
N#Cc1ccccc1CSc1nnc(-c2ccc(Br)cc2)o1 | - | - | 0 | - | - | -
CC(=O)N1CCN(c2ccc(NC(=O)c3ccco3)cc2)CC1 | 0 | 0 | 0 | 0 | 0 | 72
COc1ccc(-c2nc3cnc(Oc4cccc(Cl)c4)nc3n(CCC#N)c2=O)cc1 | 0 | - | - | - | - | -
Cc1nc2nc(C)c(CCC(=O)NCc3ccccc3)c(C)n2n1 | - | - | 0 | - | - | -
Nc1nc(N2CCN(C(=O)c3ccco3)CC2)nc2ccccc12 | 0 | 0 | 0 | 0 | 28 | 67
COc1ccc2nc(NC(=O)CN3CCOCC3)sc2c1 | 0 | 0 | 0 | 0 | 58 | 0
COc1cc(NC(=O)c2noc3c2CCC3)c(OC)cc1Cl | 0 | 0 | 0 | 0 | 0 | 0
N#Cc1cccc(-c2ccc3ncnc(NCc4ccccc4)c3c2)c1 | 0 | - | - | - | - | -
O=C(NC(=S)Nc1ccc2c(c1)OCCO2)c1ccccc1F | 0 | 0 | 0 | 0 | 40.9 | 144.9
CCOc1ccc(-c2c(=O)n(OCC)c3ccccc3[n+]2[O-])cc1 | 0 | 0 | 0 | 0 | 24 | 0
O=S(=O)(Nc1ccc2c(c1)OCCO2)c1cccc(F)c1 | 0 | 0 | 0 | 0 | 24.6 | 0
CCCN(CC(=O)Nc1ccccc1C)C(=O)c1ccc(-c2ccccc2)cc1 | - | 0 | 0 | 0 | 0 | 0
CCN1C(=O)C(=Cc2ccc(C)s2)C(=O)N(CC)C1=S | 0 | 0 | ? | 0 | 0 | 44
COc1cccc(NC(=O)Nc2cccnc2)c1 | 0 | 0 | 0 | 0 | 13.8 | 0
O=C1c2ccccc2C(=O)N1CCCOc1ccccc1 | 0 | 0 | 0 | 0 | 39.0 | 89.8
Cc1nc2nc(NC(=O)c3ccco3)nn2c(C)c1Cl | - | 0 | 0 | 0 | 0 | 43
Cc1cccc(OCCN2C(=O)c3ccccc3C2=O)c1 | 0 | 0 | 0 | 0 | 49.1 | 89.2
COc1cc(C(=O)Nc2cc(C)ccn2)cc(OC)c1OC | 0 | 0 | 0 | 0 | 0 | 0
CCC(=O)Nc1cccc(-n2nnnc2SCC(=O)c2ccc(C)c(C)c2)c1 | 0 | 0 | 0 | 0 | 26 | 42
COc1ccc(NC(=O)N2c3ccc(OC)cc3C(C)=CC2(C)C)cc1 | 11µM | 0 | 0 | 0 | 0 | 0
SMILES | Giardia FBPA inh | LmPK inhibitor | Tb PYK inh | RE007 growth inh | CHX counter | Shiga inhibitor
O=C(O)c1ccc(N/N=C/c2c(F)cccc2Cl)cc1 | 0 | 0 | 0 | 0 | 0 | 0
COc1ccc(CNc2ccnc(-c3c(C)noc3C)n2)c(OC)c1 | 0 | - | - | - | - | -
O=C(Nc1ccc(C2SCCS2)cc1)c1ccccc1 | 0 | 0 | 0 | 0 | 60 | 136
O=C1CC[C@@H](C(=O)N[C@@H](Cc2cnc[nH]2)C(=O)N[C@@H](Cc2c[nH]c3ccccc23)C(=O)N[C@@H](CO)C(=O)N[C@@H](Cc2ccc(O)cc2)C(=O)O)N1 | 0 | - | - | - | 0 | 0
O=C1c2ccccc2NC(c2ccccc2Cl)N1N=C1CCCCCC1 (stereo unspecified) | 0 | 0 | 0 | 0 | 37.4 | 89.1
O=C(N/N=C/c1ccc(-c2cccc([N+](=O)[O-])c2)o1)c1cccs1 | 0 | 0 | 0 | 0 | 13 | 0
COc1ccc(C(=O)Nc2ccccc2C(=O)Nc2cccnc2)cc1 | 0 | 0 | 0 | ? | 0 | 48.9
O=C(CCCn1c(=O)oc2ccccc21)N1CCc2ccccc2C1 | 0 | 0 | 0 | 0 | 27 | 38
CCOC(=O)C1CCCN(c2c(C(=O)c3ccccc3)cnc3ccc(F)cc23)C1 (stereo unspecified) | - | - | 0 | - | - | -
CC(C)N(Cc1ccccc1)C(=O)CCS(=O)(=O)c1cc2c(cc1Cl)NC(=O)CO2 | - | - | 0 | - | - | -
CC(Cc1ccc2c(c1)OCO2)NO (stereo unspecified) | - | - | 0 | - | - | -
CCc1cccc(NC(=O)c2cnn(-c3ccccc3)c2C)c1 | 0 | 0 | 0 | 0 | 44.9 | 136.5
NS(=O)(=O)c1ccc2nc(NC(=O)c3ccc4ncsc4c3)sc2c1 | - | 0 | 0 | 0 | 9.3 | 0
O=C(CCC(=O)c1cccs1)Nc1ccccc1F | 0 | 0 | 0 | 0 | 16.5 | 0
CCOC(=O)C1CCN(C(=O)C(=O)N2CCC(C(=O)OCC)CC2)CC1 | 0 | 0 | 0 | 0 | 0 | 0
Cn1c2cc(C#N)sc2c2cnn(Cc3ccccc3F)c(=O)c21 | - | - | - | - | 0 | 0
COc1cc(C2CC(=O)Nc3c2c(C)nn3-c2nncc(-c3ccccc3)n2)cc(OC)c1OC (stereo unspecified) | - | - | 0 | - | - | -
CCNC(=S)N/N=C/c1cc(C)ccc1C | 0 | 0 | 0 | 0 | 0 | 0
O=C(c1ccc(Cl)cc1)c1coc2ccc(O)cc12 | 0 | 0 | 0 | 0 | 42.8 | 73.2
O=C(N/N=C/c1ccc(Sc2ccccn2)o1)c1cc2ccccc2cc1O | 0 | 0 | 0 | 0 | 22 | 0
Cc1ccc(-c2nn(-c3ccccc3)cc2C(=O)NCCCN2CCOCC2)cc1 | - | 0 | 0 | 0 | 16 | 0
CCOc1ccc2nc(N3CCCC(C(=O)Nc4ccc(Br)c(C)c4)C3)sc2c1 (stereo unspecified) | - | - | 0 | - | - | -
